PubChem BioAssay (Tox21)
Inconclusive results are not listed. Activity calls are given as the source filed them. Calls come from the whole dose curve; as a rule, active = well fitted curve in the direction sought with a large enough effect in the repeat runs; inconclusive = weak or mixed curves; inactive = no such curve, though single readings can be large; an effect the other way counts as inactive or inconclusive.

Experiments:
[1] = qHTS RealTime-Glo MT Cell Viability Assay in HepG2 cells - 24 hour (AID 1224867); note: nearly all actives have a fitted effect of over 50% in size
In short: (§1)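 HepG2 cells (600/well) were dispensed with RealTime-Glo reagents, incubated 5 h at 37 °C, then treated with compounds in DMSO for up to 40 h. Nonlytic NanoLuc luminescence reflecting viable cells was read at each stated time point.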

[2] = qHTS RealTime-Glo MT Cell Viability Assay in HEK293 cells - 32 hour (AID 1224868); note: top concentration of the series differs between compounds; nearly all actives have a fitted effect of over 50% in size
In short: (§2)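 HEK293 cells seeded with NanoLuc/prosubstrate reagent, rested 5 h at 37 C, then dosed and kept at 37 C up to 40 h. Nonlytic real-time luminescence from viable cells read at 0, 8, 16, 24, 32 and 40 h.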

[3] = qHTS RealTime-Glo MT Cell Viability Assay in HepG2 cells - 40 hour (AID 1224870); note: nearly all actives have a fitted effect of over 50% in size
In short: (§3)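 HepG2 cells (600/well) mixed with RealTime-Glo MT reagent, settled 5 h at 37 C/5% CO2 before compound addition. Nonlytic NanoLuc luminescence from viable-cell prosubstrate reduction read repeatedly during 40 h treatment at 37 C.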

[4] = A CellTox Green Cytotoxicity Assay to monitor cytotoxicity in HEK293 cells - 40 hour (AID 1224871); note: nearly all actives have a fitted effect of over 45% in size
In short: (§4)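 Fluorescence intensity, read at 0, 8, 16, 24, 32 and 40 h of compound treatment, reflected dye binding to DNA of dead HEK293 cells; compounds (23 nL, DMSO) were added 5 h after plating cells with reagent.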

[5] = qHTS RealTime-Glo MT Cell Viability Assay in HEK293 cells - 16 hour (AID 1224872); note: top concentration of the series differs between compounds; nearly all actives have a fitted effect of over 50% in size
In short: as §2

[6] = qHTS RealTime-Glo MT Cell Viability Assay in HepG2 cells - 8 hour (AID 1224873); note: nearly all actives have a fitted effect of over 55% in size
In short: as §3

[7] = qHTS RealTime-Glo MT Cell Viability Assay in HEK293 cells - 40 hour (AID 1224874); conditions: RealTime-Glo luminescence; max response: active compounds read low; note: nearly all actives have a fitted effect of over 50% in size
In short: (§5)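 Viable HEK293 cells reduce a cell-permeant prosubstrate; the product diffuses out and is consumed by NanoLuc in the medium to give light. Compounds went in after a 5 h incubation and plates were read over the treatment course.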

[8] = A CellTox Green Cytotoxicity Assay to monitor cytotoxicity in HEK293 cells - 24 hour (AID 1224875); note: series mostly up to about 77 µM; nearly all actives have a fitted effect of over 45% in size
In short: as §4

[9] = qHTS RealTime-Glo MT Cell Viability Assay in HepG2 cells - 32 hour (AID 1224877); note: nearly all actives have a fitted effect of over 55% in size
In short: as §1

[10] = A CellTox Green Cytotoxicity Assay to monitor cytotoxicity in HepG2 cells - 24 hour (AID 1224878); note: nearly all actives have a fitted effect of over 45% in size
In short: (§6)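 Using 1536-well format, dye-containing HepG2 suspension was seeded, allowed 5 h at 37 C/5% CO2, dosed by pintool with compounds, positive and negative controls, and imaged for fluorescence across 40 h.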

[11] = A CellTox Green Cytotoxicity Assay to monitor cytotoxicity in HepG2 cells - 40 hour (AID 1224879); note: nearly all actives have a fitted effect of over 40% in size
In short: as §6

[12] = qHTS RealTime-Glo MT Cell Viability Assay in HEK293 cells - 0 hour (AID 1224880); note: top concentration of the series differs between compounds; nearly all actives have a fitted effect of over 45% in size
In short: as §5

[13] = A CellTox Green Cytotoxicity Assay to monitor cytotoxicity in HEK293 cells - 32 hour (AID 1224881); note: nearly all actives have a fitted effect of over 40% in size
In short: as §4

[14] = A CellTox Green Cytotoxicity Assay to monitor cytotoxicity in HepG2 cells - 32 hour (AID 1224883); note: nearly all actives have a fitted effect of over 50% in size
In short: as §6

[15] = A CellTox Green Cytotoxicity Assay to monitor cytotoxicity in HEK293 cells - 8 hour (AID 1224884); note: nearly all actives have a fitted effect of over 35% in size
In short: as §4

[16] = qHTS RealTime-Glo MT Cell Viability Assay in HepG2 cells - 16 hour (AID 1224885); note: nearly all actives have a fitted effect of over 50% in size
In short: as §1

[17] = A CellTox Green Cytotoxicity Assay to monitor cytotoxicity in HepG2 cells - 0 hour (AID 1224882); note: nearly all actives have a fitted effect of over 35% in size
In short: as §6

[18] = A CellTox Green Cytotoxicity Assay to monitor cytotoxicity in HepG2 cells - 16 hour (AID 1224876); note: nearly all actives have a fitted effect of over 45% in size
In short: as §6

[19] = A CellTox Green Cytotoxicity Assay to monitor cytotoxicity in HEK293 cells - 0 hour (AID 1224869); note: nearly all actives have a fitted effect of over 50% in size
In short: as §4
% is set by controls: 0 for no effect and ±100 for the full control effect.

CC1(C)CC(OC(=O)CCCCCCCCC(=O)OC2CC(C)(C)NC(C)(C)C2)CC(C)(C)N1
inactive: activity change, negative = cytotoxicity [1] 2.8% [at 15.8 µM] | activity change, negative = cytotoxic [2] 12.2% [at 15.8 µM] | activity change, negative = cytotoxic [3] 6.12% [at 15.8 µM] | cytotoxicity increase [4] -6.42% [at 15.8 µM] | activity change, negative = cytotoxicity [5] 3.79% [at 15.8 µM] | viability change, negative = cytotoxic [6] -0.0146% [at 15.8 µM] | max response [7] 17% | activity change [8] -4.42% [at 15.8 µM, active compounds read high] | activity change, negative = cytotoxic [9] 3.56% [at 15.8 µM] | cytotoxicity [10] -8.38% [at 15.8 µM] | cytotoxicity increase [11] -12% [at 15.8 µM] | activity change, negative = cytotoxicity [12] 17.6% [at 15.8 µM] | cytotoxicity increase [13] -5.67% [at 15.8 µM] | cytotoxicity increase [14] -10.5% [at 15.8 µM] | cytotoxicity increase [15] -2.02% [at 15.8 µM] | activity change, negative = cytotoxic [16] -0.753% [at 15.8 µM]

CC(C)c1ccc(C=O)cc1
inactive: outcome [1] | Potency [2] | Potency [4] | Potency [5] | outcome [6] | max response [7] 13.2% | Potency [8] | outcome [9] | Potency [10] | Potency [11] | Potency [12] | Potency [13] | Potency [17] | Potency [14] | Potency [15] | outcome [16]

CN(C)CCN(C)CCO
inactive: outcome [1] | Potency [2] | outcome [3] | Potency [5] | outcome [6] | max response [7] 5.64% | Potency [8] | Potency [18] | outcome [9] | Potency [10] | Potency [11] | Potency [12] | Potency [13] | Potency [17] | Potency [14] | Potency [15] | outcome [16]

c1ccc(B(c2ccccc2)c2ccccc2)cc1
inactive: outcome [1] | Potency [19] | outcome [3] | Potency [4] | outcome [6] | Potency [8] | Potency [18] | outcome [9] | Potency [10] | Potency [11] | Potency [12] | Potency [13] | Potency [17] | Potency [14] | Potency [15] | outcome [16]

CN(C)C(C)(C)CO
inactive: outcome [1] | Potency [2] | Potency [19] | Potency [5] | max response [7] 1.89% | Potency [8] | Potency [18] | outcome [9] | Potency [10] | Potency [11] | Potency [12] | Potency [13] | Potency [17] | Potency [14] | Potency [15] | outcome [16]

CC(=O)C(C)O (stereo not drawn)
inactive: outcome [1] | Potency [2] | outcome [3] | Potency [5] | max response [7] 16% | Potency [8] | Potency [18] | outcome [9] | Potency [10] | Potency [11] | Potency [12] | Potency [13] | Potency [17] | Potency [14] | Potency [15] | outcome [16]

N#Cc1ccccc1O
inactive: outcome [1] | Potency [2] | Potency [19] | Potency [5] | max response [7] 15.1% | Potency [8] | Potency [18] | outcome [9] | Potency [10] | Potency [11] | Potency [12] | Potency [13] | Potency [17] | Potency [14] | Potency [15] | outcome [16]

[O]=[Mo](=[O])=[O]
inactive: activity change, negative = cytotoxicity [1] 2.84% [at 15.8 µM] | activity change, negative = cytotoxic [3] -4.78% [at 15.8 µM] | cytotoxicity increase [4] -43.2% [at 15.8 µM] | viability change, negative = cytotoxic [6] 2.7% [at 15.8 µM] | activity change [8] -37.6% [at 15.8 µM, active compounds read high] | cytotoxicity increase [18] -8.07% [at 15.8 µM] | activity change, negative = cytotoxic [9] 0.396% [at 15.8 µM] | cytotoxicity [10] -10.8% [at 15.8 µM] | cytotoxicity increase [11] -15% [at 15.8 µM] | cytotoxicity increase [13] -39.2% [at 15.8 µM] | cytotoxicity [17] -4.74% [at 15.8 µM] | cytotoxicity increase [14] -13.6% [at 15.8 µM] | cytotoxicity increase [15] -27.3% [at 15.8 µM] | activity change, negative = cytotoxic [16] 6.22% [at 15.8 µM]

CCCCOCCOC(=O)COc1ccc(Cl)cc1Cl
inactive: outcome [1] | Potency [2] | outcome [3] | Potency [4] | Potency [5] | outcome [6] | max response [7] 1.37% | Potency [8] | Potency [18] | outcome [9] | Potency [10] | Potency [11] | Potency [12] | Potency [13] | Potency [17] | Potency [14] | Potency [15] | outcome [16]

CCCCCCCCCCOC(C)=O
inactive: outcome [1] | Potency [2] | outcome [3] | Potency [4] | Potency [5] | outcome [6] | max response [7] 0.865% | Potency [8] | Potency [18] | outcome [9] | Potency [10] | Potency [11] | Potency [13] | Potency [17] | Potency [14] | Potency [15] | outcome [16]

N#Cc1cscn1
inactive: Potency [2] | Potency [19] | Potency [4] | Potency [5] | outcome [6] | max response [7] 9.48% | Potency [8] | Potency [18] | outcome [9] | Potency [10] | Potency [11] | Potency [12] | Potency [13] | Potency [17] | Potency [14] | Potency [15] | outcome [16]

CCOC(=O)CC1(C)OCC(C)O1 (stereo not drawn)
inactive: Potency [2] | outcome [3] | Potency [4] | Potency [5] | outcome [6] | max response [7] 1.97% | Potency [8] | Potency [18] | outcome [9] | Potency [10] | Potency [11] | Potency [12] | Potency [13] | Potency [17] | Potency [14] | Potency [15] | outcome [16]

CC(=O)CC(=O)Nc1ccc(C)cc1C
inactive: Potency [2] | Potency [19] | Potency [4] | Potency [5] | outcome [6] | max response [7] -1.23% | Potency [8] | Potency [18] | outcome [9] | Potency [10] | Potency [11] | Potency [12] | Potency [13] | Potency [17] | Potency [14] | Potency [15] | outcome [16]

COc1cc2c(cc1OC)CN(C(=O)[C@H](C)N[C@@H](CCc1ccccc1)C(=O)O)[C@H](C(=O)O)C2
inactive: Potency [2] | Potency [19] | outcome [3] | Potency [4] | Potency [5] | max response [7] 2.78% | Potency [8] | Potency [18] | outcome [9] | Potency [10] | Potency [11] | Potency [12] | Potency [13] | Potency [17] | Potency [14] | Potency [15] | outcome [16]

O=C1CCC(=O)N1Cl
inactive: Potency [2] | Potency [19] | outcome [3] | Potency [4] | Potency [5] | outcome [6] | max response [7] 7.58% | Potency [8] | Potency [18] | outcome [9] | Potency [10] | Potency [11] | Potency [12] | Potency [13] | Potency [17] | Potency [14] | Potency [15] | outcome [16]
